Hits are enriched below; roughly 6.5% of the tested compounds scored in any of these assays.
MK inhibit = S. pneumoniae mevalonate kinase inhibition. inhibition, % at 10 µM. purified MK, PK/LDH-coupled NADH absorbance 340 nm. AID 555. 65,000 tested, 0.48% active;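 active means ranked among the strongest by inhibition in the single 10 µM screen, a fixed top-ranked set picked for dose follow-up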
NADH coupling = inhibitors of enzymes used to reach an NAD/NADH endpoint; coupled PK/LDH NADH assays, four targets; AID 774; IC50, µM (series often up to 10 µM), for inactives: top-dose inhibition; 65,000 tested, 0.02% active;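 active means single-dose screening hits from any of four coupled enzyme assays that gave an IC50 when retested across doses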;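 further: the DPM-DC format reads NADH fluorescence rather than 340 nm absorbance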
Spn DPM-DC inh = blocks S. pneumoniae diphosphomevalonate decarboxylase; purified DPM-DC, PK/LDH coupled NADH fluorescence; calls only at 10 µM; 65,000 tested, 0.49% active; AID 556;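 active means the 320 compounds with the highest percent inhibition in the single-dose primary screen, excluding strongly autofluorescent ones, cut at about 32% in these data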;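 further: kinetic rate of NADH fluorescence loss reporting ADP formed by the decarboxylase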
Autofluor 339 = intrinsic fluorescence of library compounds, ex339/em460 – biochemical, MLSMR library, data from DPM-DC assay, artefact control, profiling panel | compound autofluorescence, ex339/em460 nm, NADH buffer; active compounds read high; 1 = no-compound wells, NADH background | fluorescence fold increase at 10 µM | 65,000 tested, 5.5% active | AID 709;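 active means at 10 µM, mean starting fluorescence two-fold or more over control wells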;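 further: signal is the first read of a kinetic run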
A340 absorber = compounds absorbing at 340 nm; compound absorbance at 340 nm, fold over control; fold change at 10 µM; 65,000 tested, under 10 active;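 active means at 10 µM dose, initial 340 nm absorbance at least 2 fold that of control wells; inactive means change under 2 fold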;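 further: initial absorbance extrapolated from kinetic A340 decline of NADH oxidation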
Spn PMK inh = blocks S. pneumoniae phosphomevalonate kinase; 65,000 tested, 0.49% active; purified PMK, PK/LDH-coupled NADH absorbance 340 nm; inhibition, % at 10 µM;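 active means top-ranked compounds by inhibition in the single 10 µM screen, taking a fixed number of the strongest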;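 further: 0% = full reaction with DMSO carrier and 100% = background rate without enzyme reaction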
Starred values were filed as active, the others as inactive; i = inactive; · = no result given; + = active, no number.

SMILES | MK inhibit | NADH coupling | Spn DPM-DC inh | Autofluor 339 | A340 absorber | Spn PMK inh
O=[n+]1cc(-c2cc3ccccc3o2)n([O-])c2c1CCCC2 | 12 | 16% | i | 2.9* | 1.2 | 13
COc1cc(NC(=O)c2cc3ccccc3o2)c(OC)cc1Br | 0 | 10% | i | 1.8 | 1.1 | 5
CCOC(=O)C(NC=O)(NC(C)(C)C)C(=O)OCC | 6 | 2% | i | 1.1 | 1 | 0
CCOC(=O)CCc1c(C)n(CC)c2cc(-c3ccccc3OC)nn2c1=O | 0 | 13% | i | 3.6* | 1 | 13
O=C1c2ccccc2N2C(=O)c3ccccc3C2N1Cc1ccco1 (stereo not drawn) | 6 | 3% | i | 1.1 | 1 | 0
CCOc1ncccc1C(=O)OCc1cc(=O)n2c(n1)sc1ccccc12 | 0 | 8% | i | 1.4 | 1 | 25*
CC(C)(C)NC(=O)Nc1ccc2nccnc2c1 | 7 | 8% | · | 2.2* | 1.1 | 8
CCc1cc2c3c(c(=O)oc2cc1O)CCCC3 | 1 | 1% | · | 2.2* | 1.2 | 0
CCC(=O)Nc1nnc(Sc2ccc(N(C)C)cc2)s1 | 2 | 17% | + | 0.91 | 1.1 | 0
CCN(CC)CCN(Cc1cc2cc(C)ccc2[nH]c1=O)C(=O)Nc1ccccc1OC | 5 | 6% | i | 1.2 | 1 | 11
Cc1ccc(CNC(=O)c2cn(C3CCCC3)c(=O)c3c2c2ccccc2n3C)o1 | 2 | 11% | · | 2.1* | 1.1 | 19
CCCc1cc(=O)oc2cc(OCC(=O)Nc3cc(C)on3)ccc12 | 0 | 9% | i | 3.6* | 1.1 | 6
CCn1c(C(C#N)/C(=N\S(=O)(=O)c2cccs2)c2ccccc2)nc2ccccc21 (stereo not drawn) | 8 | 1% | i | 1 | 1 | 2
OC1CN=C2CCCc3c2n(c2ccc(Cl)cc32)C1 (stereo not drawn) | 12 | 9% | · | 3.8* | 1.4 | 6
COC(=O)C1=CNC=C(C(=O)OC)C1c1cccc(OC)c1 | 6 | 8% | · | 3.9* | 1.1 | 10
O=C(CSc1n[nH]c(-c2ccncc2)n1)Nc1ccccn1 | 5 | 4% | i | 1.1 | 1 | 0
COc1ccc(CCn2c(N)c(S(=O)(=O)c3cccs3)c3nc4ccccc4nc32)cc1OC | 3 | 21% | + | 1.5 | 1.1 | 11
Cc1ccc(O)c(C(=O)c2cc(C#N)c(=O)n(CC3CCCO3)c2)c1 (stereo not drawn) | 3 | 5% | i | 1 | 1 | 17
CCCn1c(=NC(=O)c2ccncc2)c(C#N)cc2c(=O)n3cccc(C)c3nc21 | 0 | 5% | · | 3.6* | 1.1 | 9
CCOC(=O)c1[nH]c2ccccc2c1NC(=O)CN1CCCCC1 | 12 | 9% | i | 1.5 | 1 | 6
CC(=O)c1cc2c(cc1NC(=O)CCc1ccccc1)OCO2 | 19 | 13% | i | 2.3* | 1 | 9
O=c1c2c([nH]c3ccccc13)C(=C1CCCC1)CC2 | 0 | 0% | · | 2.1* | 1.1 | 0
Cc1nnc2sc(-c3ccc(NC(=O)CSc4ccc(Cl)cc4)cc3)nn12 | 4 | 4% | i | 1.6 | 1.1 | 5
CC(C)CCNc1nc2c(cc1C#N)COC(C)(C)C2 | 5 | 3% | · | 2.2* | 1 | 0
CC(=O)c1cccc(NC(=O)c2ccc(Br)o2)c1 | 0 | 2% | i | 1.1 | 1.1 | 5
SMILES | MK inhibit | NADH coupling | Spn DPM-DC inh | Autofluor 339 | A340 absorber | Spn PMK inh
CN1/C(=N\O)c2cccc3cccc1c23 | 10 | 9% | i | 2.2* | 1 | 1
COc1ccc(-c2cc(=O)oc3c(C)c(O)c(CN(C)C)cc23)cc1 | 8 | 12% | i | 2.4* | 1.1 | 5
COc1ccc(-c2nnc(SCC(=O)N3CCOCC3)o2)cc1 | 1 | 1% | i | 1.2 | 1 | 3
CCOC(=O)Nc1nnc(-c2ccccc2OC)s1 | 6 | 2% | · | 2.8* | 1 | 12
O=C(Nc1c(-c2ccccc2)nc2sccn12)c1ccccc1 | 15 | 18% | i | 1.1 | 1 | 40*
N#Cc1nc(-c2cccs2)oc1NCC1CCCO1 (stereo not drawn) | 2 | 1% | · | 2.3* | 1.1 | 0
CN1CCN(c2nc3c(c(=O)n(C)c(=O)n3C)n2Cc2cccc3ccccc23)CC1 | + | 5% | i | 1 | 0.98 | 3
O=C(Cn1c(=O)oc2ccccc21)N1CCN(c2ccc(N3CCOCC3)nn2)CC1 | 7 | 12% | · | 2.1* | 1.1 | 16
COCCCn1c(CCC(=O)O)ccc1-c1cccs1 | 12 | 9% | · | 4* | 1.1 | 5
CCCN(CCC)S(=O)(=O)c1ccc(C(=O)Nc2nnc(-c3cc(OC)cc(OC)c3)o2)cc1 | 1 | 6% | i | 1.9 | 1 | 8
Cc1oc2c(C)c3oc(=O)c4c(c3cc2c1C)CCC4 | 5 | 4% | i | 1.7 | 1.1 | 6
Cc1nc(N2CCOCC2)c(C#N)c2c1COC(C)(C)C2 | 0 | 0% | · | 2.3* | 1 | 0
O=C(c1coc(=O)c(Br)c1)N1CCOCC1 | 0 | 6% | i | 1.9 | 1.1 | 3
c1ccc(-c2nnc3sc(-c4csc5c4CCCC5)nn23)cc1 | 0 | 4% | i | 1.1 | 1 | 12
COCCNC(=O)C(c1ccc(C)o1)N(C(=O)c1snc(C(N)=O)c1N)c1cc(C)cc(C)c1 (stereo not drawn) | 10 | 12% | i | 2.1* | 1 | 14
Cc1ccc(-c2nc3ccccc3[nH]2)s1 | 11 | 2% | · | 2.5* | 1.1 | 6
Cc1occc1C(=O)NCCCc1ccccc1 | 0 | 0% | i | 1.1 | 1.1 | 0
Cc1ccc(C)c(/C(O)=C2\C(=O)C(=O)N(CCCN3CCOCC3)C2c2cccnc2)c1 (stereo not drawn) | 4 | 1% | i | 1 | 1.1 | 0
Cc1coc2c(C)c3oc(=O)c4c(c3cc12)CCCC4 | 0 | 1% | i | 1.3 | 1 | 2
O=C(Nc1cc2nn(-c3ccccc3)nc2cc1Cl)c1ccco1 | 12 | 10% | · | 3.8* | 1.2 | 7
COc1ccc(CCn2c(=N)c(C(=O)N3CCN(C)CC3)cc3c(=O)n4ccccc4nc32)cc1 | 15 | 9% | i | 1.6 | 1.1 | 11
CC(c1ccco1)N(C(=O)Nc1ccc(Cl)cc1)c1ccccn1 (stereo not drawn) | 0 | 3% | i | 0.98 | 0.98 | 9
CCc1cc2c(=O)c(Oc3ccccc3)c(C)oc2cc1O | 4 | 2% | · | 2.2* | 1.1 | 0
O=C(c1coc2ccc(O)c(CN3CCOCC3)c12)C1CC1 | 13 | 9% | i | 1.1 | 1 | 13
CCOCCCNC(=O)c1cc2c(=O)n3cccc(C)c3nc2n1C | 0 | 1% | · | 2.1* | 1.1 | 2
COc1cc(OC)cc(-n2nc(C(=O)NCCCN3CCOCC3)c3ccccc3c2=O)c1 | 0 | 0% | i | 1.2 | 1 | 0
